Screening data as filed in PubChem.
PP5 primary: blocks human protein phosphatase 5 activity; inhibition, % at 6.7 µM; purified PP5c, OMFP substrate fluorescence; AID 1987; 320,000 compounds, 0.18% hits; P53041;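 active = inhibition above the campaign's mean inhibition across all tested compounds plus 3 SD, cut at about 9.5% in these data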;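 also: 0% = DMSO only and 100% = 100 µM cantharidin control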
Target sequence (P53041 whole entry, looked up): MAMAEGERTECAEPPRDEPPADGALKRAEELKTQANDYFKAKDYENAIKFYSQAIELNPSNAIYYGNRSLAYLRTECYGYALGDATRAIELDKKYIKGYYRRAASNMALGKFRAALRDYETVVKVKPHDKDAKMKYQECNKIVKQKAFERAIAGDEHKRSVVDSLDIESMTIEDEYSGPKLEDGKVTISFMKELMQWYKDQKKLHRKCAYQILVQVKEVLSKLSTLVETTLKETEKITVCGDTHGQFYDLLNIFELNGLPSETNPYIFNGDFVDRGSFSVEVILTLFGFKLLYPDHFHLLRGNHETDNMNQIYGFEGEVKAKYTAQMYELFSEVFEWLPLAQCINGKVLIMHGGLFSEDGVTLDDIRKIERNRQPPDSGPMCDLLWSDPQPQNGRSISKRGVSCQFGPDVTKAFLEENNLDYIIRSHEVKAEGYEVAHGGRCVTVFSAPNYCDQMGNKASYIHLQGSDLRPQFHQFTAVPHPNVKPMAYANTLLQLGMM
PME-1 inh: PME-1 (human) inhibition; recombinant PME-1, FP-Rh probe fluorescence polarization; inhibition, % at 5.9 µM; 320,000 compounds, 0.53% hits;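 active = inhibition above the campaign mean of all compounds plus 3 SD, cut at about 26% in these data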;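 also: competitive labeling of PME-1 active site by serine hydrolase directed probe; 0% = PME-1 with DMSO and 100% = wells lacking PME-1 enzyme; inhibitors block probe labeling so polarization falls and inhibition rises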
LYPLA2 inh: blocks human lysophospholipase 2, a PME1 counter-screen; recombinant LYPLA2, FP-Rh probe fluorescence polarization; inhibition, % at 5.9 µM; O95372; 320,000 compounds, 0.38% hits;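 active = inhibition above the screen-wide mean plus 3 SD, limit set per campaign, cut at about 26% in these data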;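 also: 0% = LYPLA2 with DMSO and 100% = wells lacking LYPLA2 enzyme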
Target sequence (O95372 whole entry, looked up): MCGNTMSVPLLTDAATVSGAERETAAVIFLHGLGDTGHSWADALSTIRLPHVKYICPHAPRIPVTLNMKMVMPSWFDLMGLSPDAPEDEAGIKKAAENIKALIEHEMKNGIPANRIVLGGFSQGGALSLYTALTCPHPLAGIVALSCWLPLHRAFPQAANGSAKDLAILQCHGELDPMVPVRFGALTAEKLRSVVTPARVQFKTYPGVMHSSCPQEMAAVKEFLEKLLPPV
PP1 inh: PP1-alpha (human) inhibition in PP5 counter-screen; purified PP1alpha, OMFP fluorescence; inhibition, % at 6.7 µM; 320,000 compounds, 0.9% hits;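 active = inhibition above the mean inhibition of all tested compounds plus 3 SD, computed separately for each screening campaign, cut at about 15% in these data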
LYPLA1 inh: LYPLA1 (human) inhibition in PME1 counter-screen; inhibition, % at 5.9 µM; 320,000 compounds, 0.16% hits; recombinant LYPLA1, FP-Rh probe fluorescence polarization; O75608;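 active = inhibition above the mean of all tested compounds plus 3 SD, set per campaign, cut at about 14% in these data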;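 also: inhibitors block serine hydrolase probe labeling of LYPLA1 so polarization falls; 0% = enzyme with DMSO and 100% = wells lacking LYPLA1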
Fam108B inh: counter-screen for RBBP9 inhibitors: inhibitors of mouse Fam108B; recombinant Fam108B, FP-Rh probe fluorescence polarization; inhibition, % at 9.51 µM; 300,000 compounds, 0.33% hits; AID 1947;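 active = inhibition above the screen mean inhibition plus 3 SD, computed separately per campaign, cut at about 18% in these data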;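 also: inhibitors lower polarization as less probe binds the enzyme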
LYPLA2 conf: counter-screen for PME1 inhibitors: confirmation of human LYPLA2 inhibitors; 1,100 compounds, 72% hits; shares compounds with LYPLA2 inh; AID 2232; recombinant LYPLA2, FP-Rh probe fluorescence polarization; inhibition, % at 5.9 µM;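 active = mean inhibition across replicates above the hit cutoff set in the primary screen, cut at about 26% in these data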;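 also: blocked labeling of the enzyme by serine hydrolase FP-Rh probe lowers polarization; 0% = enzyme with DMSO and 100% = wells lacking LYPLA2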
LYPLA2 gel ABPP: LYPLA2 (human) inhibition, late stage results. shares compounds with LYPLA2 inh. rhLYPLA2 in mouse brain proteome, gel ABPP FP-Rh. 150 compounds, 30% hits. AID 652029. inhibition, % at 20 µM;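 active = inhibition of LYPLA2 enzyme probe labeling above about 50%, limit read from the data; inactive = inhibition below that limit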;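 also: loss of FP-Rh probe labeling of the LYPLA2 gel band measured as band density; 0% = DMSO only control band and 100% = blank gel background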
The depositor's hits bear a star; / = not tested or not shown. Compounds with a hit are over-represented: about 1.8% of the library has one in this group of screens.

SMILES	PP5 primary	PME-1 inh	LYPLA2 inh	PP1 inh	LYPLA1 inh	Fam108B inh	LYPLA2 conf	others
O=C(c1ccc([N+](=O)[O-])cc1)N1CCOC12CCN(c1ncc(C(F)(F)F)cc1Cl)CC2	-0.8	1.7	38.1*	-4.5	0.6	-4.6	56.7*	LYPLA2 gel ABPP=8.0
COc1ccc(OC)c(-c2cc(C(=O)Nc3c(C)nn(Cc4ccccc4)c3C)no2)c1	5.5	-4.6	60.7*	0.3	12.3	-0.2	66.1*	LYPLA2 gel ABPP=64.0*
Cc1cccc(C(=O)OCC(=O)c2ccc(CC(=O)N3CCOCC3)s2)c1C	3.5	-8.0	1.2	1.1	-1.4	/	/
NC(=O)CC(NC(=O)c1ccc(Br)cc1)c1ccc(N2CCN(c3ccccn3)CC2)c([N+](=O)[O-])c1 (stereo unspecified)	0.6	12.7	49.7*	-1.4	2.6	-3.3	56.9*	LYPLA2 gel ABPP=37.0
COc1cccc(/C=N/NC(=O)c2oc3nc(-c4ccccc4)cc(-c4ccco4)c3c2N)c1	2.6	7.2	-15.2	5.2	-10.9	-0.1	/
COc1ccccc1C(=O)C1CCCN(C(=O)c2ccc3c(c2)OCCO3)C1 (stereo unspecified)	0.6	7.6	42.6*	0.8	5.8	-4.7	5.3
O=C1Nc2ccccc2/C1=C/c1cccnc1	-0.2	-0.5	-3.8	-4.3	0.3	3.7	/
O=[N+]([O-])c1cc(-n2cnnn2)ccc1N1CCC(Cc2ccccc2)CC1	3.3	7.7	28.0*	13.4	1.9	7.0	33.9*
O=[N+]([O-])c1ccc(SCc2c(F)cccc2Cl)nc1	2.4	1.1	31.2*	-7.0	7.4	2.8	37.7*
Cc1ccc(-c2noc(C3CCCN(C(=O)c4ccccc4Br)C3)n2)o1 (stereo unspecified)	2.8	2.2	1.9	4.8	-0.1	-3.3	/
CCN(CC)S(=O)(=O)c1ccc(N2CCOCC2)c(NC(=O)COc2ccccc2)c1	1.0	8.4	4.2	2.6	0.5	-1.5	/
COc1ccc(S(N)(=O)=O)cc1C(=O)OCCCOc1ccc(F)cc1	-0.8	5.3	12.5	-0.4	1.9	1.9	/
COc1ccc(C)cc1NC(=O)CN1C(=O)COc2ccc(S(=O)(=O)N3CCCCC3)cc21	1.9	-7.8	-1.8	3.5	-2.7	0.7	/
O=C(O/N=C/c1ccc2c(c1)OCO2)c1ccccc1Cl	4.5	2.9	26.2*	-4.0	3.3	5.5	14.3
CC(=O)Nc1ccc(NC(=O)c2ccc(S(=O)(=O)N(C)c3ccccc3)cc2)cc1	2.0	0.9	-2.8	3.0	-2.0	/	/
COc1cccc(N2CCN(C(=O)CC(NC(=O)c3ccccc3)c3ccccc3)CC2)c1 (stereo unspecified)	0.7	-0.3	7.0	-2.2	2.5	/	/
COc1cc(N)c(Cl)cc1C(=O)N[C@H]1CCN(CCCOc2ccc(F)cc2)C[C@H]1OC	0.1	-3.9	26.7*	-1.2	13.7	-1.3	31.1*
COc1ccc(C2CC(=O)Oc3cc(O)cc(O)c32)cc1 (stereo unspecified)	6.8	7.3	7.9	-3.0	4.0	5.8	/
COc1ccc(-n2nc(C(=O)NCC(=O)Nc3cccc(Cl)c3)c3ccccc3c2=O)cc1	0.0	-6.5	2.0	-5.6	-0.7	-44.5	/
Cc1ccc2nc(-c3ccncc3)c(Nc3ccccc3)n2c1	4.3	5.9	1.7	1.2	-0.8	4.2	/
O=C(NNC(=O)c1cccnc1SCc1cccc([N+](=O)[O-])c1)c1ccc(F)cc1	3.9	3.1	3.6	-1.1	-1.0	9.4	/
O=C1NC(Cc2ccccc2)c2nc3ccc(Cl)cc3c(=O)n2-c2ccc(Cl)cc21 (stereo unspecified)	0.8	-10.7	26.1*	-3.0	-5.0	/	-11.3
O=C(NCc1ccc(Cl)cc1)NCC(F)(F)F	0.8	1.6	33.4*	-2.4	0.6	-2.4	-3.2
O=C(Nc1ccc(Nc2ccccc2)cc1)C(Cl)(Cl)Cl	3.6	0.3	8.3	0.8	-2.1	7.0	/
CN(Cc1nc(-c2ccccn2)no1)S(=O)(=O)c1ccc(Br)cc1	2.8	-1.9	37.2*	2.2	1.0	-2.3	34.9*
SMILES	PP5 primary	PME-1 inh	LYPLA2 inh	PP1 inh	LYPLA1 inh	Fam108B inh	LYPLA2 conf	others
COc1ccc(-c2cc(C)no2)cc1S(=O)(=O)NCCc1ccco1	1.8	-0.8	-1.2	1.8	0.9	5.4	/
O=C(c1ccc(CNc2c(N3CCCC3)c(=O)c2=O)cc1)N1CC=C(c2ccccc2)CC1	2.0	6.9	47.0*	-2.4	11.9	3.0	52.5*	LYPLA2 gel ABPP=21.0
CC1Cc2cc(/C(O)=C3/C(=O)C(=O)N(CCN4CCOCC4)C3c3ccc([N+](=O)[O-])cc3)ccc2O1 (stereo unspecified)	2.9	4.0	-2.4	3.6	-2.7	-0.6	/
Cc1ncc([N+](=O)[O-])n1CC(=O)NC1CCCC1	-0.9	6.4	3.5	3.1	1.5	4.8	/
CC1=NN(c2ccc([N+](=O)[O-])cc2)C(=O)/C1=C\N(C)C	2.6	-2.6	-3.1	0.7	-3.0	-3.6	/
CCN(C(=O)COC(=O)C1CC1)c1c(N)n(Cc2ccccc2)c(=O)[nH]c1=O	-1.2	2.4	-9.0	-2.1	-1.9	/	/
Nc1nc(CSc2n[nH]c(-c3ccccc3)n2)nc(Nc2ccccc2)n1	6.1	-9.3	2.8	-2.4	-0.2	-2.3	/
CC(=O)c1ccc(OCC(O)CN2CCN(CCN3C(=O)c4cccc5cccc(c45)C3=O)CC2)cc1 (stereo unspecified)	0.1	1.7	52.7*	-3.3	1.5	1.1	59.1*	LYPLA2 gel ABPP=20.0
CCCC(=O)NNc1c2ccccc2nc2ccccc12	-0.2	-1.9	0.6	-2.4	1.9	0.4	/
Cn1c(-c2ccccc2)cnc1NCc1cc2c(cc1[N+](=O)[O-])OCO2	2.1	6.7	29.2*	-2.1	-1.0	1.8	40.9*
O=[N+]([O-])c1cc(Cl)ccc1Oc1ccc(-c2nnco2)cc1	1.3	11.8	27.0*	-2.4	7.3	-3.6	28.1*
COc1ccccc1CNc1ncc(-c2ccc(F)cc2)n1C	1.6	0.4	-0.6	-0.8	-1.7	2.4	/
COC(=O)[C@H]1[C@H]2C[C@H]3c4[nH]c5ccccc5c4CCN3C[C@H]2CC[C@@H]1O	-3.5	-2.5	-2.5	-2.2	-0.3	-5.7	/
O=C(c1cccc(Br)c1)N1CCN(c2cnn(-c3ccccc3)c(=O)c2Cl)CC1	1.1	3.8	28.2*	-1.9	6.1	1.8	15.1
CCc1ccc(NC(=O)C(=O)NNC(=O)c2cccc(OC)c2)cc1	1.4	3.0	-3.3	-0.9	0.4	0.5	/
